hgDAF12 agonist: hgDAF-12 agonism, primary luciferase screen; HEK293 GAL4-hgDAF12 UAS-luciferase reporter, agonist luminescence; normalized to butyrate control; activation, % at 6.8 µM; actives 1.8% (n = 370,000); AID 687014;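 active = activation above a cutoff set at the mean of all screened compounds plus 3 SD, cut at about 10% in these data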;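 note: 0% = DMSO wells and 100% = sodium butyrate wells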
ssDAF12 agonist: S. stercoralis DAF-12 activation, primary screen; HEK293 ssDAF-12/GRIP1 lit1-tk-luc reporter, luminescence; % of 3 µM dafachronic acid response; activation, % at 6.8 µM; actives 1% (n = 370,000); AID 652126;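 active = activation above the mean over all tested compounds plus 3 SD, cut at about 0.9% in these data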;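 note: 0% = DMSO-only wells and 100% = 3 µM delta7-dafachronic acid wells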
DAX1 inh-1: blocks DAX1 repression of SF-1 activated StAR promoter. HEK293T StAR-luciferase reporter, SF-1/DAX-1 repression relief. inhibition, % at 6.8 µM. actives 1.1% (n = 370,000);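 active = inhibition above the mean over all tested compounds plus 3 SD, cut at about 3.6% in these data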;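 note: 0% = DAX-1 cells with DMSO and 100% = cells lacking DAX-1 with DMSO; higher inhibition means more luminescence from relief of DAX-1 repression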
DAX1 inh-2: inhibitors of human orphan nuclear receptor DAX1 (NR0B1). P51843. HEK293 Gal4-DAX1 luciferase reporter, luminescence. inhibition, % at 6.75 µM. actives 0.99% (n = 340,000). AID 504766;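 active = inhibition above the mean over all tested compounds plus 3 SD, cut at about 4.2% in these data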;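 note: 0% = DAX1-transfected cells with DMSO and 100% = empty-vector control cells with DMSO; inhibition shows as a rise in luminescence from relieved DAX1 repression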
AHR activator: activators of human aryl hydrocarbon receptor; AID 2796; activation, % at 5 µM; actives 2.5% (n = 320,000); AHR-responsive luciferase reporter cells, luminescence; P35869; in the data active = activation above about 47%;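 note: 0% = vehicle wells and 100% = reference agonist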
hcDAF12 agonist: activators of H. contortus DAF-12 nuclear receptor | HEK293 hcDAF-12 lit1-tk-luc reporter, luminescence; 0% DMSO, 100% Δ7-dafachronic acid | activation, % at 6.8 µM | actives 1.4% (n = 370,000) | AID 652067;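 active = activation above the mean of all tested compounds plus 3 SD, cut at about 5.5% in these data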;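 note: 100% = response to 3 µM Δ7-dafachronic acid high control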
LXR ag: activates human LXR-beta, counter-screen for hcDAF-12 agonists. AID 743027. HEK293 Gal4-LXR tk-luc reporter, luminescence, 24 h; normalized: DMSO 0%, positive control 100%. shares compounds with hcDAF12 agonist. 3,400 tested, under 10 active. activation, % at 6.8 µM;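 active = mean percent activation of the reporter above a cutoff set as the average over tested compounds plus their standard deviation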
Target sequence (P55055 whole entry, looked up, the tested form may be a part): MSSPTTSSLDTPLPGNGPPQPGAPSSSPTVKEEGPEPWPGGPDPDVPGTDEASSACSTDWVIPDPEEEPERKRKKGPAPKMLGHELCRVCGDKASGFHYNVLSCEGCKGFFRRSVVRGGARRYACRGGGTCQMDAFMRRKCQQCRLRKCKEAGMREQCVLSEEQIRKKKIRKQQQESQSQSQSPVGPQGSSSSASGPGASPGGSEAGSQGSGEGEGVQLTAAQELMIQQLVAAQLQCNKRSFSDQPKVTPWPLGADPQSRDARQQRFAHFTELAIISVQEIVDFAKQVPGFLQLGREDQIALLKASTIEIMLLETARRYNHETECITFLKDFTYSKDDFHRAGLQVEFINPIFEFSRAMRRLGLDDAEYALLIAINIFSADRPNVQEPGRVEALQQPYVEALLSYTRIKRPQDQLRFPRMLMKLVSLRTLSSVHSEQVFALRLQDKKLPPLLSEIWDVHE
hcDAF12 conf: confirmation of H. contortus DAF-12 agonists. shares compounds with hcDAF12 agonist. HEK293 hcDAF-12 lit1-tk-luc reporter, luminescence; % of Δ7-dafachronic acid response. activation, % at 6.8 µM. actives 61% (n = 3,400). AID 743032;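 active = mean activation across triplicate tests above the threshold derived from the earlier primary screen, cut at about 5.5% in these data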;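 note: 0% = DMSO only wells and 100% = 3 µM Δ7-dafachronic acid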
* marks the source's active call; other numbers are inactive results; · = no result shown. Hits are enriched below; roughly 5.7% of the tested compounds scored in any of these assays.

SMILES | hgDAF12 agonist | ssDAF12 agonist | DAX1 inh-1 | DAX1 inh-2 | AHR activator | hcDAF12 agonist | LXR ag | hcDAF12 conf
CC/C(=N\NC(=O)c1nnn(-c2nonc2N)c1-c1cccs1)c1ccccc1 | 1 | -1 | 0 | 0 | 2 | 2 | · | ·
Cc1cnc(NC(=O)CSc2nnc(-c3ccccc3)o2)s1 | 7 | 0 | 3 | 6.4* | 4 | 8.4* | 1 | 5
CCOC(=O)c1c(C)oc2c1c1c(c3ccccc32)OCN(Cc2ccccn2)C1 | 6 | 1.2* | 2 | 4 | 5 | 6.8* | 1 | 8.5*
C(=N\Nc1nc2ccccc2[nH]1)/c1cccc2nccnc12 | 1 | -1 | -1 | · | 27 | 2 | · | ·
COc1ccc(Nc2ncnc3sccc23)cc1 | 9 | 0 | 1 | 0 | 10 | 2 | · | ·
COc1ccc2nc3sc(C(=O)NCCCN4CCc5ccccc5C4)cc3cc2c1 | 4 | 1 | 2 | -1 | 40 | 8.0* | 0 | 6.8*
O=C(c1cc(-c2ccc(Br)cc2)on1)N1CCOCC1 | 13* | 0 | 3 | 0 | -5 | 7.2* | 1 | 5
CCc1ccc(N2Cc3ccccc3C2)cc1 | 29* | 1 | 3 | 3 | 17 | 6.9* | 1 | 7.7*
COc1ccc2c(c1)C1=NN(/C(C)=C/C(C)=O)C(c3ccc(F)cc3)C1CC2 (stereo not drawn) | 6 | 1.3* | 1 | 1 | 69* | 9.5* | 0 | 5.7*
CC(=O)Nc1ccc(NC(=O)Nc2ccc3c(c2)N(C)C(=O)CS3)cc1 | 0 | -1 | -1 | 0 | 2 | -2 | · | ·
Cc1ccc2nc(NC(=O)COC(=O)CSc3nc(C)cc(C)n3)sc2c1 | 8 | 0 | 1 | 2 | 29 | 9.6* | 0 | 8.7*
Cc1ccc(-c2nc3n(n2)Cc2ccccc2-3)cc1 | 8 | 2.4* | 3 | -3 | 41 | 16* | 2 | 20*
Cc1nnc(NC(=O)C(C)Sc2nnc(-c3ccco3)n2C(C)C)s1 (stereo not drawn) | 1 | -1 | 0 | 0 | 0 | -2 | · | ·
CN(c1ccc(C(=O)Nc2ccc3c(c2)OCO3)cc1)S(C)(=O)=O | 5 | -1 | 2 | 1 | 19 | 1 | · | ·
Cc1cccc(NC(=O)CN(C)C(=O)/C=C/c2ccccc2)c1C | 0 | -1 | -1 | 0 | · | -1 | · | ·
O=C(O)CC/C(=C\c1cc([N+](=O)[O-])ccc1Cl)c1nc2ccccc2s1 | 4 | 0 | 0 | -1 | 13 | 8.8* | 0 | 7.9*
COc1ccc(OC)c(S(=O)(=O)N2CCC(C(=O)N3CCCCCC3)CC2)c1 | 0 | -1 | 0 | 2 | 1 | 1 | · | ·
COC(=O)/C(C#N)=C/c1c[nH]c2ccccc12 | 10 | 0 | 0 | 3 | 18 | 8.1* | 1 | 9.9*
Cc1cccn2c(=O)c(/C=C(\C#N)S(=O)(=O)c3ccccc3)c(N3CCN(c4ccccc4)CC3)nc12 | 0 | -1 | 1 | 0 | 7 | 6.7* | 0 | 1
COc1ccc2c(c1)CN1C(=O)N(CCc3ccccc3)S(=O)(=O)CC21 (stereo not drawn) | 5 | -1 | 1 | · | · | 1 | · | ·
CCCCn1cnc2c(sc3nc4c(cc32)CSC(C)(C)C4)c1=O | 13* | 0 | 1 | 3 | 4 | 7.0* | 1 | 5.6*
CSc1cccc(CN2CCC(n3nccc3NC(=O)C3CC3)CC2)c1 | -2 | -1 | 0 | 0 | 1 | -1 | · | ·
Cc1cc(-c2nnc(CSc3nnc(NC(=O)c4ccc(C(C)(C)C)cc4)s3)o2)ccc1[N+](=O)[O-] | 1 | -1 | 1 | -1 | 3 | 0 | · | ·
COc1ccc(C(O)c2nc(-c3ccc(N(C)C)cc3)cs2)cc1 (stereo not drawn) | -1 | -1 | -3 | · | · | -1 | · | ·
Cc1oc2c(C)c3oc(=O)c(CCC(=O)O)c(C)c3cc2c1-c1ccccc1 | -1 | -1 | 0 | 0 | 5 | -1 | · | ·
SMILES | hgDAF12 agonist | ssDAF12 agonist | DAX1 inh-1 | DAX1 inh-2 | AHR activator | hcDAF12 agonist | LXR ag | hcDAF12 conf
CC(C)CCN1CCN(Cc2cc3ccccc3[nH]2)CC1CCO (stereo not drawn) | 0 | 0 | 0 | 0 | 25 | 6.9* | 0 | 7.0*
Cc1ccc(-c2cc(-c3n[nH]c(=S)o3)c3ccccc3n2)cc1 | -2 | -2 | 0 | 1 | 5 | -2 | · | ·
CC(=O)C1=C(O)C(=O)N(c2nccs2)C1c1ccc(F)cc1 (stereo not drawn) | -3 | -1 | 0 | 1 | -3 | 0 | · | ·
COC(=O)CN1C(c2cccc(Cl)c2)=Nc2ccc(Cl)cc2C1c1ccccc1 (stereo not drawn) | 1 | -1 | 0 | 0 | 15 | 10* | 0 | 2
COc1ccc(Br)cc1/C=N/N1C(=O)CSC1=S | 0 | 0 | 0 | -1 | 49* | 7.1* | 0 | 4
OC[C@@H]1CN(Cc2ccc(F)cc2)C[C@H](n2cnc3c(NCc4ccncc4)ncnc32)O1 | -2 | -1 | -1 | · | · | -2 | · | ·
O=C(NCc1ccccc1)C(c1cc2ccccc2o1)n1c(=O)c(-c2ccco2)nc2ccccc21 (stereo not drawn) | 11* | 2.5* | 3.9* | · | · | 9.6* | 1 | 11*
CCOc1ccc(C=Nc2cccc3ncccc23)cc1 | 0 | 0 | -1 | 2 | 32 | 9.2* | 0 | 4
Cn1c(-c2ccc3ccccc3n2)[n+](C)c2ccccc21 | 3 | -1 | 0 | -1 | 5 | 10* | 0 | 2
Cc1ccc(CCN2CC(C(=O)NCCCN3CCC(C)CC3)CC2=O)cc1 (stereo not drawn) | 0 | -1 | 0 | 0 | 10 | -1 | · | ·
Cc1cc(OCc2nnc(SC(C)C(=O)O)n2-c2ccccc2)ccc1Cl (stereo not drawn) | 3 | -2 | 1 | 0 | 3 | 1 | · | ·
Cc1ccc2nc(-c3ccc(O)c(O)c3)cn2c1 | 8 | 0 | 2 | -3 | 6 | 9.4* | 1 | 9.9*
CC(C)NC(=O)C1CCN(C2CCN(C(=O)c3cc4c(s3)CCCCC4)CC2)CC1 | -1 | -1 | -1 | -3 | -1 | 1 | · | ·
CCOC(=O)/C(C#N)=C/c1c[nH]c2ccccc12 | 7 | 0 | 0 | 1 | 6 | 9.0* | 0 | 5
O=C(Nc1nc2ccccc2[nH]1)Nc1ccccc1F | 22* | 4.8* | 3 | 2 | 48* | 24* | 2 | 20*
Oc1cccc(Nc2nc(O)c(/C=C3\C=Nc4ccccc43)s2)c1 | 10 | 0 | 1 | -1 | 23 | 6.8* | 0 | 7.0*
Cn1cccc1/C=C1\CCc2ccccc2C1=O | 10 | 0 | 3 | -4 | 21 | 10* | 1 | 11*
